In all, about 5,500 compounds went through this assay and about 2,000 (36%) were called active. About 18% were inconclusive and are not listed. Rule as the data show it: active = normalized growth mostly below about 0.91 (no sharp cut-off); inconclusive = no clear call, values can overlap the other calls; inactive = mostly above about 0.92. The list shows a part of the results.
Assay: chemical genetic growth profiling, strain panel (AID 1159580);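 also: tested at 20 µM; growth read once vehicle control cultures reached saturation at 30 °C; 1 = growth at the plate median or of vehicle wells; lower values mean less growth of the strain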
Details: S. cerevisiae deletion strains, growth OD
[1] = locus YHR030C, strain SLT2, hits give low values
[2] = locus YAL013W, strain DEP1, hits give low values
[3] = locus YBR229C, strain ROT2, hits give low values
[4] = locus YCL061C, strain MRC1, hits give low values
[5] = locus YDL101C, strain DUN1, hits give low values
[6] = locus YDL134C, strain PPH21, hits give low values
[7] = locus YDR150W, strain NUM1, hits give low values
[8] = locus YEL061C, strain CIN8, hits give low values
[9] = locus YGR078C, strain PAC10, hits give low values
[10] = locus YHR087W, strain rtc3, hits give low values
[11] = locus YJR043C, strain POL32, hits give low values
[12] = locus YJR075W, strain HOC1, hits give low values
[13] = locus YKL190W, strain CNB1, hits give low values
[14] = locus YLR039C, strain RIC1, hits give low values
[15] = locus YLR058C, strain SHM2 (second series), hits give low values
[16] = locus YLR085C, strain ARP6, hits give low values
[17] = locus YLR262C, strain YPT6, hits give low values
[18] = locus YML094W, strain GIM5, hits give low values
[19] = locus YMR219W, strain ESC1, hits give low values
[20] = locus YMR263W, strain SAP30, hits give low values
[21] = locus YMR307W, strain GAS1, hits give low values
[22] = locus YNL153C, strain GIM3, hits give low values
[23] = locus YNL298W, strain CLA4 (second series), hits give low values
[24] = locus YNL322C, strain KRE1, hits give low values
[25] = locus YNR030W, strain Alg12, hits give low values
[26] = locus YPL055C, strain LGE1, hits give low values
[27] = locus YPL241C, strain CIN2, hits give low values
[28] = locus YPR135W, strain CTF4, hits give low values
[29] = locus YGR229C, strain SMI1, hits give low values

Measured: normalized growth

CCOC(=O)c1cc(CC)sc1NC(=O)c1ccc([N+](=O)[O-])o1
active: locus YDL214C, strain PRR2, hits give low values 0.226 | locus YDR477W, strain SNF1, hits give low values 0.327 | locus YER123W, strain YCK3, hits give low values 0.34 | locus YER133W, strain GLC7, hits give low values 0.347 | locus YFR019W, strain FAB1, hits give low values 0.3 | locus YGR040W, strain KSS1, hits give low values 0.43 | locus YGR052W, strain FMP48, hits give low values 0.205 | [1] 0.281 | locus YHR082C, strain KSP1, hits give low values 0.202 | locus YHR205W, strain SCH9, hits give low values 0.153 | locus YJL095W, strain BCK1, hits give low values 0.318 | locus YJL157C, strain FAR1, hits give low values 0.372 | locus YJR066W, strain TOR1 (second series), hits give low values 0.197 | locus YJR066W, strain TOR1, hits give low values 0.212 | locus YKL067W, strain YNK1, hits give low values 0.435 | locus YKL101W, strain HSL1, hits give low values 0.451 | locus YLR113W, strain HOG1, hits give low values 0.574 | locus YLR133W, strain CKI1, hits give low values 0.18 | locus YLR403W, strain SFP1, hits give low values 0.129 | locus YML070W, strain DAK1, hits give low values 0.471 | locus YMR205C, strain PFK2 (second series), hits give low values 0.47 | locus YNL006W, strain LST8, hits give low values 0.507 | locus YNL020C, strain ARK1, hits give low values 0.338 | locus YNL183C, strain NPR1, hits give low values 0.175 | locus YNL307C, strain MCK1 (second series), hits give low values 0.464 | locus YOL136C, strain PFK27, hits give low values 0.378 | locus YOR061W, strain CKA2, hits give low values 0.334 | locus YPL031C, strain PHO85, hits give low values 0.169 | locus YPL153C, strain RAD53, hits give low values 0.487 | locus YPL204W, strain HRR25, hits give low values 0.464 | locus YPL256C, strain CLN2, hits give low values 0.337
inactive: locus YBL105C, strain PKC1, hits give low values 0.959 | locus YBR135W, strain CKS1, hits give low values 0.992 | locus YBR136W, strain MEC1, hits give low values 0.999 | locus YBR160W, strain CDC28, hits give low values 1 | locus YDL017W, strain CDC7, hits give low values 1 | locus YDL028C, strain MPS1, hits give low values 0.988 | locus YDL108W, strain KIN28, hits give low values 0.998 | locus YDL132W, strain cdc53, hits give low values 0.996 | locus YDR052C, strain DBF4, hits give low values 1 | locus YDR054C, strain cdc34, hits give low values 0.985 | locus YDR226W, strain ADK1, hits give low values 0.985 | locus YFL009W, strain cdc4, hits give low values 0.985 | locus YFL029C, strain CAK1, hits give low values 0.929 | locus YFR003C, strain YPI1, hits give low values 1 | locus YFR028C, strain CDC14, hits give low values 0.991 | locus YGR092W, strain DBF2, hits give low values 0.505 | locus YHR079C, strain IRE1, hits give low values 0.727 | locus YIL147C, strain SLN1, hits give low values 1 | locus YJL128C, strain PBS2, hits give low values 0.938 | locus YJR016C, strain ILV3, hits give low values 0.95 | locus YKL193C, strain SDS22, hits give low values 0.98 | locus YMR001C, strain CDC5, hits give low values 0.998 | locus YNL161W, strain CBK1, hits give low values 0.987 | locus YNL207W, strain RIO2, hits give low values 0.995 | locus YNL222W, strain SSU72, hits give low values 0.993 | locus YOL078W, strain AVO1, hits give low values 1 | locus YOR231W, strain MKK1, hits give low values 0.756 | locus YOR329C, strain SCD5, hits give low values 1 | locus YPL209C, strain IPL1, hits give low values 0.979 | locus YPR111W, strain DBF20, hits give low values 0.906 | strain NNK1, hits give low values 0.995 | strain TSCII, hits give low values 0.998

FC(F)(F)c1cnc(N2CCN(C(=S)Nc3ccccc3)CC2)c(Cl)c1
inactive: [2] 0.989 | [3] 1.01 | [4] 1 | [5] 0.999 | [6] 1.01 | [7] 0.963 | [8] 0.985 | [9] 0.993 | [1] 1.05 | [10] 1.03 | [11] 0.986 | [12] 1.02 | [13] 1.01 | [14] 0.984 | [15] 1.02 | [16] 1.03 | [17] 1.02 | [18] 0.952 | [19] 1.02 | [20] 0.982 | [21] 1 | locus YNL128W, strain TEP1, hits give low values 1.01 | [22] 0.972 | [23] 0.976 | [24] 1.01 | [25] 1 | locus YOL006C, strain TOP1, hits give low values 0.894 | [26] 0.938 | [27] 0.955 | [28] 0.981

CC(C)c1ccccc1NC(=S)N1CCN(c2ncc(C(F)(F)F)cc2Cl)CC1
active: [14] 0.761 | [17] 0.736
inactive: [2] 1.02 | [3] 0.995 | [5] 0.985 | [7] 1.02 | [8] 1.01 | [9] 1.01 | [29] 0.963 | [1] 0.976 | [10] 1.02 | [11] 0.995 | [12] 0.972 | [15] 0.977 | [16] 1.1 | [18] 1.04 | [19] 0.992 | [20] 0.991 | [22] 1.02 | [23] 0.984 | [24] 0.998 | [25] 1.02 | [26] 1.13 | [27] 1.07 | [28] 1.17

Cc1cc(C)cc(NC(=S)N2CCN(c3ncc(C(F)(F)F)cc3Cl)CC2)c1
inactive: [2] 1 | [3] 1.01 | [4] 1 | [5] 1 | [6] 0.986 | [7] 0.997 | [8] 1.01 | [9] 1 | [29] 0.976 | [1] 1.02 | [10] 1.01 | [11] 1.01 | [12] 0.996 | [13] 0.98 | [14] 1.04 | [15] 1.01 | [16] 0.99 | [17] 1.03 | [18] 1.02 | [19] 0.999 | [20] 1 | [21] 0.907 | [22] 1.01 | [23] 1.06 | [24] 0.998 | [25] 1.02 | [26] 1.03 | [27] 0.886 | [28] 1

From PubChem BioAssay AID1159580 (chemical genetic matrix, 2015)
